Experimental data: PubChem BioAssay (NCATS)
Results filed as inconclusive are left out. A call without a number means that no potency is given here. A number with no mark means an inactive call. Activity calls are given as the source filed them. Calls come from the whole dose curve; as a rule, active = well fitted inhibition curve with a large enough effect; inconclusive = small, poorly fitted or top-dose-only effect; inactive = flat fitted curve, though single readings scatter.

What follows are compounds tested against Calcium and integrin-binding protein 1 (Homo sapiens) (UniProt Q99828) (assay: Primary qHTS for Identification of Calcium Integrin Binding Protein 1 (CIB1) Competitor (AID 1508620;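 note: GST tagged CIB1 binding a fluorescein labelled alphaIIb integrin peptide tracer; top concentration of the series differs between compounds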)). Settings: CIB1-GST / FITC-alphaIIb peptide fluorescence polarization; series mostly up to 114 µM.
Chain of Calcium and integrin-binding protein 1 (Homo sapiens) (Q99828 whole entry, looked up): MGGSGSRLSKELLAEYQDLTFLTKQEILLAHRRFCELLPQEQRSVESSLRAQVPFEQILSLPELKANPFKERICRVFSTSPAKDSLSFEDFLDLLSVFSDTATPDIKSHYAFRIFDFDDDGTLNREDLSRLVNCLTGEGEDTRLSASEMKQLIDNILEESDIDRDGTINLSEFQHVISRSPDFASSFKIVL
In short: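 CIB1-GST (1 uM final) and compound incubated 15 min at room temperature before adding FITC-alphaIIb peptide tracer (100 nM final). Competition for binding read by fluorescence polarization (ex 480, em 540) after another 15 min at room temperature.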

Row | Structure (SMILES) | Potency | activity change, negative = inhibition
1 | CCCCC1CCN(CCCC(=O)c2ccccc2C)CC1 | inactive | 
2 | CC(C)(O)C1CCC(C)(C2CCC3(C)C4CCC5C(C)(C(=O)OC6OC(CO)C(O)C(O)C6O)C(O)CC(O)C56CC46CCC23C)O1 (stereo not given) | inactive | 
3 | CN=C(N)NCCCCC/C=C(/C)CC(C)C1OC(=O)C(C)C(O)/C=C/C(C)C(O)CC(O)C(C)C(O)CCC(C)C(O)CC2(O)OC(CC(OC(=O)CC(=O)O)CC(O)CC(O)C(C)C(O)/C(C)=C/CCC1C)CC(O)C2O (stereo not given) | inactive | 
4 | COc1ccc(CC2C(=O)NC(C)C(=O)N(C)C3Cc4ccc(cc4)Oc4cc(ccc4OC4OC(CO)C(O)C(O)C4O)CC(C(=O)NC(C)C(=O)NC(C)C(=O)N2C)N(C)C3=O)cc1 (stereo not given) | inactive | 
5 | O=C(OC1C=C(CO)C2C(OC3OC(CO)C(O)C(O)C3O)OC=CC12)c1ccc(O)cc1 (stereo not given) | inactive | 
6 | CC(=O)OC1C(O)CC2(C)C(CCC(C)C23Cc2c(O)cc(CO)c(C=O)c2O3)C1(C)C (stereo not given) | inactive | 
7 | C/C=C1\[C@H](O[C@@H]2O[C@H](CO)[C@@H](O)[C@H](O)[C@H]2O)OC=C(C(=O)OC)[C@H]1CC(=O)OC[C@H]1O[C@@H](OCCc2ccc(O)cc2)[C@H](O)[C@@H](O)[C@@H]1O | inactive | 
8 | C=C[C@@H]1[C@H](O[C@@H]2O[C@H](CO)[C@@H](O)[C@H](O)[C@H]2O)OC=C(C(=O)O)[C@H]1CCOC(=O)/C=C/c1ccc(O)c(O)c1 | inactive | 
9 | O=C(Nc1ccccc1)N1CCN(Cc2ccc3ccccc3n2)CC1 | inactive | 
10 | C/C1=C\CC[C@]2(C)O[C@@H]2[C@H](O)[C@H](C(C)C)[C@H](OC(=O)/C=C/c2ccccc2)C1 | inactive | 
11 | C[C@@H]1O[C@@H](OC[C@H]2O[C@@H](Oc3cc(O)cc4c3C(=O)C(O)(Cc3ccc(O)cc3)O4)[C@H](O)[C@@H](O)[C@@H]2O)[C@H](O)[C@H](O)[C@H]1O (stereo not given in full) | inactive | 
12 | C=CC(C)(O)CC[C@H]1C(=C)CCC2[C@](C)(C(=O)O)CCC[C@@]21C (stereo not given in full) | inactive | 
13 | CC1(C)CC[C@]2(C(=O)O[C@@H]3O[C@H](CO)[C@@H](O)[C@H](O)[C@H]3O)CC[C@]3(C)C(=CCC4[C@@]5(C)C[C@@H](O)[C@H](O)C(C)(C)C5[C@H](O)C[C@]43C)[C@@H]2[C@@H]1O (stereo not given in full) | inactive | 
14 | COC(=O)C1=C2Nc3ccccc3C23CCN2CCCC(C(C)O)(C1)C23 (stereo not given) | inactive | 
15 | CC1(C)CC[C@]2(C(=O)O[C@@H]3O[C@H](CO)[C@@H](O)[C@H](O)[C@H]3O)CC[C@]3(C)C(=CCC4[C@@]5(C)C[C@@H](O)[C@H](O)C(C)(C)C5CC[C@]43C)C2[C@@H]1O (stereo not given in full) | inactive | 
16 | Cn1nnc(-c2ccc(-c3ccc(N4C[C@H](CO)OC4=O)cc3F)cn2)n1 | inactive | 
17 | CC(=O)O[C@@H]1[C@H](O[C@@H]2O[C@@H](CO)[C@H](O)[C@H]2O)[C@@H](O[C@@H]2O[C@@H](C)[C@H](O[C@@H]3OC[C@@H](O)[C@H](O)[C@H]3O)[C@@H](O)[C@H]2O)[C@H](OC(=O)[C@]23CCC(C)(C)C[C@H]2C2=CCC4[C@@]5(C)CC[C@H](O[C@@H]6O[C@H](C(=O)O)[C@@H](O)[C@H](O)[C@H]6O[C@@H]6O[C@H](CO)[C@H](O)[C@H](O)[C@H]6O)[C@@](C)(C=O)C5CC[C@@]4(C)[C@]2(C)CC3)O[C@@H]1C (stereo not given in full) |  | -9.52% [at 12.4 µM]
18 | COC(=O)C1=CO[C@@H](O[C@@H]2O[C@H](CO)[C@@H](O)[C@H](O)[C@H]2O)[C@@H]2C(CO)=CC[C@]12O | inactive | 
19 | CCN(CC)Cc1ccc(C(=O)N(CCc2ccccc2OC)[C@@H]2CCNC2)cc1 | inactive | 
20 | C=C(C(=O)O)[C@H]1C[C@]2(C)[C@@H](O)CC[C@]23O[C@H]1C[C@@H]3C | inactive | 

Row | Structure (SMILES) | Potency | activity change, negative = inhibition
21 | O=[N+]([O-])c1cccc2[nH]c(CNc3nc(N4CCOCC4)nc4c3ncn4-c3ccsc3)nc12 | inactive | 
22 | Cc1nc2sc(C(=O)NCc3ccncc3)c(N)c2c(C)c1Cl | inactive | 
23 | CCCCOC(=O)NC(=O)C1c2ccccc2Oc2ccccc21 | inactive | 
24 | CC1(C)CCC[C@]2(C)[C@H]3CC(=O)O[C@]3(C)CC[C@@H]12 | inactive | 
25 | C=C1[C@@H]2CC[C@@H]3[C@@](CCC4C(C(=O)O)(C(=O)O)C[C@@H](O[C@@H]5O[C@H](CO)[C@@H](O)[C@H](O)[C@H]5OC(=O)CC(C)C)C[C@]43C)(C2)[C@H]1O (stereo not given in full) | inactive | 
26 | Cc1cc(C)c(CNC(=O)c2cc(-c3ccc(CN4CCOCC4)cc3)cc3c2cnn3C2CCCC2)c(=O)[nH]1 | inactive | 
27 | COc1cc2c(cc1O)CC[C@H]1[C@@H]2CC[C@]2(C)[C@H](O)CC[C@@H]12 | inactive | 
28 | COc1c/c(=C2\C=c3ccccc3=N2)[nH]/c1=C\c1[nH]c(C)cc1C | inactive | 
29 | C[C@H]1CC[C@@]2(OC1)O[C@H]1CC3C4CC[C@H]5C[C@@H](O)[C@H](O)C[C@]5(C)C4=CC(=O)[C@]3(C)[C@H]1[C@@H]2C (stereo not given in full) | inactive | 
30 | CC(=O)O[C@H]1CC(C)(C)CC2[C@@]13[C@H](O)C[C@]1(C)[C@@]2(CCC2[C@@]4(C)CC[C@H](O[C@@H]5OC[C@H](O[C@@H]6O[C@H](CO)[C@@H](O)[C@H](O)[C@H]6O[C@@H]6OC[C@@H](O)[C@H](O)[C@H]6O)[C@H](O)[C@H]5O[C@@H]5O[C@H](CO)[C@@H](O)[C@H](O)[C@H]5O)C(C)(C)C4CC[C@]21C)O[C@@H]3O (stereo not given in full) | inactive | 
31 | O=C(CN1C(=O)C2(CCCC2)NCC1c1cc(F)cc(F)c1)Nc1ccc2c(c1)CC1(C2)C(=O)Nc2ncccc21 (stereo not given) | inactive | 
32 | O=C(O[C@H]1[C@@H]2C=CO[C@@H](O[C@@H]3O[C@H](CO)[C@@H](O)[C@H](O)[C@H]3O)[C@@H]2[C@@]2(CO)O[C@@H]12)c1ccccc1 | inactive | 
33 | C[C@@H]1O[C@@H](O[C@H]2[C@H](OC(=O)[C@]34CCC(C)(C)C[C@H]3C3=CCC5[C@@]6(C)C[C@H](O)[C@H](O[C@@H]7O[C@H](CO)[C@@H](O)[C@H](O)[C@H]7O)[C@@](C)(CO)C6[C@H](O)C[C@@]5(C)[C@]3(C)CC4)OC[C@H](O)[C@@H]2O)[C@H](O)[C@H](O)[C@H]1O[C@@H]1OC[C@@H](O)[C@H](O[C@@H]2OC[C@](O)(CO)[C@H]2O)[C@H]1O (stereo not given in full) |  | 3.34% [at 12.4 µM]
34 | C=CC(C)(C)C12C=C(OC)C(=O)N3C(C(C)C)C(=O)NC31N(OC)c1ccccc12 (stereo not given) | inactive | 
35 | CC(=O)OC1C[C@@]2(C)[C@@H](CC[C@@H](C)[C@]23Cc2c(O)cc4c(c2O3)CNC4=O)C(C)(C)[C@@H]1O (stereo not given in full) | inactive | 
36 | CC(C)CN(C[C@@H](O)[C@H](Cc1ccccc1)NC(=O)O[C@@H]1CO[C@H]2OCC[C@H]21)S(=O)(=O)c1ccc(N)cc1 | inactive | 
37 | COC(=O)C1=COC(OC2OC(CO)C(O)C(O)C2O)C2C1C=CC2(O)CO (stereo not given) | inactive | 
38 | C#CC[C@H](c1nc2cc(Cl)ccc2c(=O)n1Nc1ccccc1)N(CCCN)C(=O)c1cccc(Cl)c1F | inactive | 
39 | COc1cc2oc(-c3ccc(O)cc3O)cc2c(OC)c1CC=C(C)C | inactive | 
40 | COc1ccc(C[C@H](N)C(=O)N[C@@H]2[C@H](O)[C@H](n3cnc4c(N(C)C)ncnc43)O[C@@H]2CO)cc1 | inactive | 
